Experimental data reported in PubChem BioAssay AID540359 (Broad Institute, 2011).
Entries with a potency or affinity are not part of this list. Activity calls are given as the source filed them. The rule behind the calls is not given here.

Biological target: UDP-galactopyranose mutase (Mycobacterium tuberculosis (strain ATCC 25618 / H37Rv)) (UniProt P9WIQ1)
Test: Mycobacterium tuberculosis UGM enzyme inhibition, dose response confirmation, purified biochemical assay (AID 540359)

Sequence of UDP-galactopyranose mutase (Mycobacterium tuberculosis (strain ATCC 25618 / H37Rv)) (P9WIQ1 whole entry, looked up): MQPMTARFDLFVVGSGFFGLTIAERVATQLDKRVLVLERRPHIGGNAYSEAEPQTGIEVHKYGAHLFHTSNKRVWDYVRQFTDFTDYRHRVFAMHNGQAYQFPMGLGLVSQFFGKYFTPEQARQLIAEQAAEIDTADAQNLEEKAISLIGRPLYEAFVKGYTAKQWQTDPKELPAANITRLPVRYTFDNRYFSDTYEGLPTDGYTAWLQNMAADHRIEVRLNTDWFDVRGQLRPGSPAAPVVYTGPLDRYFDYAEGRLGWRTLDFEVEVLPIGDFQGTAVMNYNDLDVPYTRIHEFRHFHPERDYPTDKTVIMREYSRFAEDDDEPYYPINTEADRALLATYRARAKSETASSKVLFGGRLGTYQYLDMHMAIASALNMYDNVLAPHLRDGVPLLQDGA

| SMILES | outcome |
| --- | --- |
| CN(CC(=O)NC1CC1)S(=O)(=O)c1ccc(Br)cc1 | inactive |
| O=C(COC(=O)CN1C(=O)NC2(CCCC2)C1=O)NCc1ccc(Cl)cc1Cl | inactive |
| O=C(Nc1nccs1)c1ccc(-c2ccc([N+](=O)[O-])cc2)o1 | inactive |
| NC(=O)c1c(NC(=O)C2COc3ccccc3O2)sc2c1CCN(Cc1ccccc1)C2 (stereo not drawn) | inactive |
| O=C(O)c1ccccc1C(=O)OCCCCOC(=O)c1ccccc1C(=O)O | inactive |
| COc1ccc(OC)c(/C=C2\Oc3cc(OCC(=O)N4CCC[C@H]4C(=O)O)ccc3C2=O)c1 | inactive |
| COc1ccc(-c2cc(=O)[nH]c3ccccc23)cc1 | inactive |
| N#Cc1c(-c2ccccc2)ccnc1Oc1ccccc1 | inactive |
| O=c1[nH]c(=O)n(-c2ccc(F)cc2)c(O)c1/C=C1\C=Nc2ccccc21 | inactive |
| COCCCn1c(=O)/c(=C\c2ccccc2OC(C)C)s/c1=C(/C#N)C(=O)Nc1ccc(C(=O)O)cc1 | inactive |
| CCOC(=O)c1c(C)nc2ccccc2c1C | inactive |
| N#CCCN(CCC#N)C(=O)C1c2ccccc2Oc2ccccc21 | inactive |
| O=C1C2C3C=CC(C3)C2C(=O)N1CCN1CCN(S(=O)(=O)c2ccc3ccccc3c2)CC1 (stereo not drawn) | inactive |
| O=C(OCc1ccc(Br)cc1)c1cnc(Cl)c(Cl)c1 | inactive |
| CCOC(=O)/C(C#N)=C1\CC2CCC1(C)C2(C)C (stereo not drawn) | inactive |
| COc1ccccc1NC(=O)c1sc2nc(Cc3ccccc3)cc(C(F)(F)F)c2c1N | inactive |
| COC(=O)C1=CC(C(=O)c2cccs2)=NN(c2ccc(OC)cc2)C1C(=O)OC (stereo not drawn) | inactive |
| N#C/C(=C(/O)CSc1ccccc1C(=O)O)c1nc2ccccc2s1 | inactive |
| COc1ccccc1NS(=O)(=O)c1cc(N)ccc1N1CCCC1 | inactive |
| Cc1c(C(=O)N2CCOCC2)sc(NC(=O)CCl)c1C#N | inactive |
| CC(=O)NC(Cc1ccccc1)C(=O)OCC(=O)c1ccccc1 (stereo not drawn) | inactive |
| COc1ccccc1NC(=O)C1CCN(S(=O)(=O)c2cccs2)CC1 | inactive |
| COc1ccc(N2C(=O)c3cccc4c(N(C)CCO)ccc(c34)C2=O)cc1 | inactive |
| O=C(NC(=S)Nn1cnnc1)c1ccccc1Cl | inactive |
| COc1cc2c3nnc(-c4ccccc4)c-3cn(Cc3ccccc3F)c2cc1OC | inactive |
| CCN(CC)CCCNC(=O)c1cc(Sc2nnc(C)s2)nc2ccccc12 | inactive |
| CCOc1ccc(/C(CCC(=O)O)=N/NC(=O)c2cccc(S(=O)(=O)Nc3ccccc3OC)c2)cc1 | inactive |
| COc1cc2c3nnc(-c4ccc(F)cc4)c-3cn(Cc3ccc(C)cc3)c2cc1OC | inactive |
